According to PubChem BioAssay AID504339 (National Center for Advancing Translational Sciences (NCATS), 2011):
The campaign covered roughly 390,000 compounds. About 17,000 (4.4%) were called active. Inconclusive results (about 8%) are left out. This is one part of a sample in which actives are shown more often than they occur. Calls follow the shape of the dose curve; as a rule, active = well fitted inhibition curve with a large enough effect; inconclusive = small, poorly fitted or top-dose-only effect; inactive = no such curve, though single readings can be large or run the other way.

These molecules were tested against Lysine-specific demethylase 4A (Homo sapiens) (UniProt O75164) (assay: qHTS Assay for Inhibitors of JMJD2A-Tudor Domain). Details: AlphaScreen JMJD2A-Tudor / H3K4me3 peptide binding; series mostly up to 114 µM; activity change, negative = inhibition: at the top concentration.
Lysine-specific demethylase 4A (Homo sapiens), sequence (O75164 whole entry, looked up, the tested form may be a part): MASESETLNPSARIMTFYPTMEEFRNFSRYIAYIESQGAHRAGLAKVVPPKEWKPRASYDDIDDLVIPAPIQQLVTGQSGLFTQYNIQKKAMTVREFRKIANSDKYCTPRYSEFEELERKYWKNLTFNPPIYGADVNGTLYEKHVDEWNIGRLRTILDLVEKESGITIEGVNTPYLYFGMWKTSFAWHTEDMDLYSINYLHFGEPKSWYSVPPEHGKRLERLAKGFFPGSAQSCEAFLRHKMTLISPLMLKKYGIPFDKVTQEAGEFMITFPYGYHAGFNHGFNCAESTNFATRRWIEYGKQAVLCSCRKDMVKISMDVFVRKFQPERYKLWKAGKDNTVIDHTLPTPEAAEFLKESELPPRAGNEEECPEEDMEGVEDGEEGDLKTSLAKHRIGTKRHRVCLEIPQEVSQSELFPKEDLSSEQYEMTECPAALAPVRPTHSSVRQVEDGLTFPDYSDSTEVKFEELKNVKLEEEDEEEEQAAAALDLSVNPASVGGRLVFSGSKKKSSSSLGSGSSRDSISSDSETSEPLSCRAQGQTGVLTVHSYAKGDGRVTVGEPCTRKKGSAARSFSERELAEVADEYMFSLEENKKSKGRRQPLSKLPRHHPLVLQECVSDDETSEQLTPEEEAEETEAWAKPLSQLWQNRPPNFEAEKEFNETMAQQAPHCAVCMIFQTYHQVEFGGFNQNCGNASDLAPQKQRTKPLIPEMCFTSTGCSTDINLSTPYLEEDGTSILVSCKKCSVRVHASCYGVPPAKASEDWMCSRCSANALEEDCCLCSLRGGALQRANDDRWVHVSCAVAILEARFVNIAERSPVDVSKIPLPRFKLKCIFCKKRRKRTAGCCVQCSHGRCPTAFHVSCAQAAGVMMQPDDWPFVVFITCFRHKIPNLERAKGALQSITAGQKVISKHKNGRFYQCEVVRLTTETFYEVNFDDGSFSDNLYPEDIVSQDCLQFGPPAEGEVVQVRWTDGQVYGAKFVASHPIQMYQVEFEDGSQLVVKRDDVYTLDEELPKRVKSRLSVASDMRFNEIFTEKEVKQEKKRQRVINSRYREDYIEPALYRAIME
% is scaled to controls: 0 for no effect and ±100 for the full control effect; potency is read from the fitted curve at half-maximal effect.
Also: nearly all actives have a fitted effect of over 50% in size.

Row | Compound | activity change, negative = inhibition | Potency
1 | CCc1c(C)sc(NC(=O)c2ccc(Br)o2)c1C(=O)OC | 71.5% (inactive) | 
2 | O=C(O)C(c1ccccc1)N1C(=O)/C(=C\c2ccc(-c3cccc(Cl)c3)o2)SC1=S (configuration not stated) |  | 20 µM (active)
3 | CCOc1cccc2c1N[C@@H](c1ccc(C(=O)O)cc1)[C@H]1CC=C[C@@H]21 |  | 22.4 µM (active)
4 | NS(=O)(=O)c1ccc(NC(=O)C(=O)Nc2ccc3nc4n(c(=O)c3c2)CCCCC4)cc1 | -3.02% (inactive) | 
5 | O=C(O)c1cccnc1Sc1ncnc2sc3c(c12)CCC3 |  | 31.6 µM (active)
6 | COc1ccc(NC(=O)C2CCCN(S(=O)(=O)c3cccc4nonc34)C2)cc1Cl (configuration not stated) | 2.05% (inactive) | 
7 | Cc1ccccc1OCC(=O)Nc1c(C(=O)Nc2ccccc2F)oc2ccccc12 | -2.65% (inactive) | 
8 | Cc1c(Br)c([N+](=O)[O-])nn1CC(=O)N1CCN(Cc2ccccc2)CC1 | -4.12% (inactive) | 
9 | COc1ccc(CC(=O)Nc2nc3n(n2)C(c2ccccc2)CC(=O)N3)cc1OC (configuration not stated) | -22.9% (inactive) | 
10 | CC(NC(=O)c1ccco1)C(=O)Nc1nc(-c2ccccn2)cs1 (configuration not stated) |  | 44.7 µM (active)
11 | CN(C(=O)CSc1nc2ccccc2n1Cc1ccccc1C#N)c1ccccc1 | -17.2% (inactive) | 
12 | O=C(Cc1ccc(Cl)cc1)NC1CCS(=O)(=O)C1 (configuration not stated) | -19.2% (inactive) | 
13 | O=c1cc(CO)oc(C(Nc2cccc([N+](=O)[O-])c2)c2ccccn2)c1O (configuration not stated) |  | 50.1 µM (active)
14 | CCOc1ccc(N2CC(C(=O)NCc3ccccn3)CC2=O)cc1 (configuration not stated) | -5.52% (inactive) | 
15 | Cc1ccc(NC(=O)Nc2sc3nc4n(c(=O)c3c2C)CCC(C)CC4)c(Cl)c1 (configuration not stated) | -6.18% (inactive) | 
16 | CCOc1ccc(C2C(=O)N(C3CCCCC3)CC(=O)N2CCC2=CCCCC2)cc1OC (configuration not stated) | -12.8% (inactive) | 
17 | O=C(CCSCc1ccccc1F)N1CCN(c2ccc(Cl)cc2)CC1 | -19% (inactive) | 
18 | CN(c1ccccc1)S(=O)(=O)c1ccc2[nH]c(=O)[nH]c2c1 | -18.4% (inactive) | 
19 | CCC(=O)N1CCc2cc(S(=O)(=O)NC(CC(C)C)C(=O)NCCc3cccc(C)c3)ccc21 (configuration not stated) | -1.67% (inactive) | 
20 | Cc1ccc(Nc2ccccc2N)cc1 |  | 44.7 µM (active)
21 | CCc1cc(-c2n[nH]c(=S)n2CC(C)C)cs1 |  | 28.2 µM (active)
22 | COc1ccc2nc(N3CCN(C(=O)c4ccc([N+](=O)[O-])o4)CC3)sc2c1 | -22.6% (inactive) | 
23 | C=CCCC(=O)Nc1nc(C)c(-c2csc(Nc3ccc(Cl)cc3)n2)s1 |  | 63.1 µM (active)
24 | O=C(CSc1ncc(CO)n1Cc1ccc(F)cc1)NCc1ccco1 | -12.1% (inactive) | 
25 | Cc1cccc(N2CCN(C(=O)c3ccc4c(c3)CCN4S(=O)(=O)c3ccccc3)CC2)c1C | -19.8% (inactive) | 

Row | Compound | activity change, negative = inhibition | Potency
26 | CCOC(=O)N1CCN(C(=O)C(=O)Nc2sc3c(c2C#N)CC(C)(C)OC3)CC1 | -9.02% (inactive) | 
27 | Cc1ccc2oc3c(c(=O)c2c1)C(c1ccc([N+](=O)[O-])cc1)N(CCCN1CCOCC1)C3=O (configuration not stated) | -12.9% (inactive) | 
28 | CCN(CC)CCNC(=O)CN1N=C(c2ccc(OC)cc2)CCC1=O | 4.49% (inactive) | 
29 | NC(=O)C1CCN(C(=O)c2ccc3c(=O)n(Cc4cccc(Br)c4)c(=S)[nH]c3c2)CC1 | -31.2% (inactive) | 
30 | O=C(Cn1ncn2nc(-c3cccs3)cc2c1=O)NCc1cccc(Br)c1 | 0% (inactive) | 
31 | CCS(=O)(=O)N1CCc2cc(C(=O)NCc3ccc(C)cc3)ccc21 | -16.9% (inactive) | 
32 | O=C(O)c1ccc(-n2nc(-c3ccccc3)c3ccccc3c2=O)cc1 | -7.69% (inactive) | 
33 | CC(C)(C)c1ccc(C(=O)NCC(c2ccc(Cl)cc2)N2CCOCC2)cc1 (configuration not stated) | -21.9% (inactive) | 
34 | CCOc1ccc(CNC(=O)c2cccc(Nc3nc4ccccc4n4nnnc34)c2)cc1OC | 4.79% (inactive) | 
35 | COc1cccc(CNC(=O)CN2C(=O)CCc3cc(S(=O)(=O)N4CCOCC4)ccc32)c1 | -9.6% (inactive) | 
36 | O=C(Nc1nnc(-c2ccco2)o1)c1ccc(S(=O)(=O)N2CCOCC2)cc1 |  | 79.4 µM (active)
37 | Cn1c(=O)c2c(n3c4ccccc4nc13)NC(=O)CC2c1cccc(Cl)c1 (configuration not stated) | -14.3% (inactive) | 
38 | COCCCNC(=O)c1c(NC(=O)c2cc(=O)c3cc(C)c(C)cc3o2)sc2c1CCCC2 | -1.74% (inactive) | 
39 | CCOc1ccccc1CNC(=O)Nc1cn(CC(C)C)c(=O)c2ccccc12 | -14.9% (inactive) | 
40 | COc1ccc(NCCc2ccccn2)cc1 |  | 79.4 µM (active)
41 | COc1cccc2c1cc1c(=O)n(CC(=O)N3CCN(c4ccccc4)CC3)nc(C)n12 | -14.5% (inactive) | 
42 | COc1cccc(C(=O)NCC(=O)OCc2cc(=O)n3ccsc3n2)c1 | -9.67% (inactive) | 
43 | Nc1ccc2[nH]c(=S)sc2c1 |  | 3.55 µM (active)
44 | COc1cc(NC(=O)CCn2nc(C)cc2C)cc(OC)c1OC | -5% (inactive) | 
45 | Cc1cccc(CSc2nc3ccncc3n2Cc2ccc(C(=O)O)cc2)c1 | -4% (inactive) | 
46 | COc1ccc(-c2cn3c(n2)sc2cc(C(=O)Nc4ccc(F)cc4)ccc23)cc1 | -8.22% (inactive) | 
47 | CCOC(=O)NNc1cc(C(F)(F)F)ccn1 | -14.5% (inactive) | 
48 | CCOC(=O)c1ccc(NC(=O)C2CC(=O)NC(=Nc3ccc(C)c(C)c3)S2)cc1 (configuration not stated) | -19.7% (inactive) | 
49 | COc1cc(/C=C2\Oc3ccc(C#Cc4ccc(O)cc4)cc3C2=O)cc(OC)c1 |  | 89.1 µM (active)
50 | S=C(NNC(=S)NC1CC2C=CC1C2)NC1CC2C=CC1C2 (configuration not stated) |  | 3.16 µM (active)

Row | Compound | activity change, negative = inhibition | Potency
51 | CN(C(=O)CN1C(=O)/C(=C/c2ccc(Cl)cc2)SC1=S)C1CCS(=O)(=O)C1 (configuration not stated) | -0.694% (inactive) | 
52 | Cn1c(Nc2ccccc2)cc(=O)n(C)c1=O | -13.4% (inactive) | 
53 | C#CCNc1ccc(C(=O)OCC)cc1 | -6.52% (inactive) | 
54 | COc1ccc(CC(=O)Nc2ccc(-c3nc4ccccc4s3)c(C)c2)cc1 | -18.3% (inactive) | 
55 | CN1CCN(CCCCOc2cccc3ccccc23)CC1 | -30.3% (inactive) | 
56 | Cc1cc(Br)ccc1NC(=S)NC1CCCC1 | -10.3% (inactive) | 
57 | COc1ccc(Cn2ccc3nc(C)c(C(=O)Nc4ccc(C)c(F)c4)cc3c2=O)cc1 | -8.67% (inactive) | 
58 | Cc1ccc(NC(=O)C(=O)NCC(c2cccnc2)N2CCOCC2)cc1 (configuration not stated) | -0.987% (inactive) | 
59 | COc1ccc(-c2nn(CC(=O)NC3CCCC3)c3c2cnc2ccc(F)cc23)cc1 | -9.67% (inactive) | 
60 | O=S(=O)(c1cccs1)N1CCN(CCOc2ccccc2)CC1 | -7.9% (inactive) | 
61 | COC(=O)CCSc1nccn1Cc1ccccc1 |  | 35.5 µM (active)
62 | O=C(COC(=O)CSc1ccccc1)Nc1ccc(F)cc1F | 5.56% (inactive) | 
63 | Cc1cc(C)c(NC(=O)CSc2nc3nccnc3c(=O)n2CCc2c[nH]c3ccccc23)c(C)c1 | -1.32% (inactive) | 
64 | COC(=O)CC1=NN(c2ccccc2)C(=O)C1 | -19.2% (inactive) | 
65 | CCCCc1ccc(NC(=O)NCc2cccnc2)cc1 | 5.32% (inactive) | 
66 | COc1cc(NS(=O)(=O)c2ccc3c(c2)OCC(C(=O)N2CCCC2)O3)cc(OC)c1 (configuration not stated) | -25.3% (inactive) | 
67 | N#C/C(=C\c1ccccc1F)c1nc2ccccc2c(=O)[nH]1 | -15.7% (inactive) | 
68 | Cc1ccc(-c2nnc3c4ccccc4c(C)nn23)cc1NC(=O)c1cccc(Br)c1 | -3.78% (inactive) | 
69 | COc1ccc(CCNC(=O)C(=O)NCC(c2ccco2)S(=O)(=O)c2cccs2)cc1OC (configuration not stated) | -2.6% (inactive) | 
70 | Cc1ccc(C)c(S(=O)(=O)N2CC(=O)Nc3ccccc32)c1 |  | 79.4 µM (active)
71 | Cc1ccc(S(=O)(=O)N2CCN(c3ccccc3)CC2)cc1C | -21.2% (inactive) | 
72 | COc1cc(C)ccc1OCCSc1nc2ccc(NC(=O)c3ccc(C)cc3)cc2s1 | 5.63% (inactive) | 
73 | Cc1ccc(SCC(=O)Nc2ccc3oc(-c4ccccc4C)nc3c2)cc1 | 13.9% (inactive) | 
74 | Cc1cccc(NC(=O)CSc2nnc(CNC(=O)c3cccc(C)c3)n2-c2ccccc2)c1 | -19.5% (inactive) | 
75 | C=CCNC(=S)N/N=C/c1ccc(C)s1 | -23.5% (inactive) | 

Row | Compound | activity change, negative = inhibition | Potency
76 | COc1ccc(-c2nc(SCC(=O)N3CCCCC3C)n[nH]2)cc1 (configuration not stated) | -1.3% (inactive) | 
77 | Cc1cc(OCCN2CCCC2)cc(C(C)C)c1 |  | 5.01 µM (active)
78 | CC1CC(C)CN(CCOc2cccc3ccccc23)C1 (configuration not stated) | -25.8% (inactive) | 
79 | COc1ccc(NC(=O)CN2CCCN(Cc3ccccc3)S2(=O)=O)cc1 | -17.2% (inactive) | 
80 | CCn1c(SCc2cccc(C(=O)O)c2)nnc1-c1ccc(Cl)cc1 | -10.2% (inactive) | 
81 | CC(=O)N1CCCc2ccc(NS(=O)(=O)c3ccc(F)cc3F)cc21 | -0.993% (inactive) | 
82 | Cc1nn(Cc2ccc(F)cc2)c(C)c1NC(=O)c1cc(CC(C)C)on1 | -9.56% (inactive) | 
83 | CC1CCN(S(=O)(=O)c2nnc(NC(=O)COc3ccccc3F)s2)CC1 | -9.72% (inactive) | 
84 | COc1ccc(CC(=O)Nc2c(C(N)=O)oc3ccccc23)cc1 | 13.2% (inactive) | 
85 | COc1ccc(-c2nc(CN3CCN(c4ncccn4)CC3)c(C)o2)cc1C | -29.1% (inactive) | 
86 | C=C1c2c(Cl)ccc(O)c2C(O)=C2C(=O)[C@]3(O)C(O)=C(C(N)=O)C(=O)[C@@H](N(C)C)[C@@H]3[C@@H](O)C12 (some centres not stated) |  | 2 µM (active)
87 | CC(C)S(=O)(=O)c1oc(-c2ccc(F)cc2)nc1S(=O)(=O)c1ccc(F)cc1 | -11.1% (inactive) | 
88 | O=C(CCN1CCc2ccccc2C(O)(c2ccccc2)C1)c1ccc2c(c1)OCCO2 (configuration not stated) |  | 79.4 µM (active)
89 | CCOc1ccccc1NC(=O)C1=C(C)Nc2ncnn2C1c1ccc(NC(C)=O)cc1 (configuration not stated) | -9.27% (inactive) | 
90 | CC1CCCCN1S(=O)(=O)CCNC(=O)c1ccccc1 (configuration not stated) | -2.72% (inactive) | 
91 | CCC1CN(S(=O)(=O)c2cc(-c3cc(C)no3)ccc2C)c2cc(C)ccc2O1 (configuration not stated) | -13.3% (inactive) | 
92 | O=C(c1cccs1)c1cn(CCOc2ccc(Cl)cc2)c2ccccc12 | -16.5% (inactive) | 
93 | O=C(N/N=C/c1ccccn1)c1cccnc1 |  | 79.4 µM (active)
94 | CCOC(=O)C1CCC(CN(Cc2ccc(OC)cc2)S(=O)(=O)c2ccc(F)c(C(=O)Nc3cc(C)ccc3C)c2)CC1 (configuration not stated) | -18.3% (inactive) | 
95 | CC1CCCN(Cc2c(O)ccc3c(=O)c(Oc4ccc(C(C)(C)C)cc4)c(C(F)(F)F)oc23)C1 (configuration not stated) | -1.38% (inactive) | 
96 | N#Cc1c(N)sc2c1CCN(C(=O)OCc1ccccc1)C2 |  | 56.2 µM (active)
97 | O=C(Nc1ccc2c(c1)OCO2)c1cc(-c2cccc(Cl)c2)on1 | -10.6% (inactive) | 
